# Laboratory results as given in PubChem BioAssay AID1159580 (chemical genetic matrix, 2015).
# Values joined by “and” are separate entries in the source; they are usually repeats but may differ in a detail not shown here. Equal values may be shown once. In all, about 5,500 compounds went through this assay and about 2,000 (36%) were called active. Roughly 18% stayed inconclusive and do not appear here. The list shows a part of the results. A number with no mark means an inactive call. No stated cut-off is given here; in the data, active means normalized growth mostly below about 0.91 (no sharp cut-off); inconclusive means no clear call, values can overlap the other calls; inactive means mostly above about 0.92.
# Test: chemical genetic growth profiling, strain panel (AID 1159580);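 further: tested at 20 µM; growth read once vehicle control cultures reached saturation at 30 °C; 1 = growth at the plate median or of vehicle wells; lower values mean less growth of the strain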
# Settings: S. cerevisiae deletion strains, growth OD
compound,measurement,setting,value
CC(NCCC(c1ccccc1)c1ccccc1)c1ccccc1 (configuration not stated),normalized growth,"locus YAL013W, strain DEP1, hits give low values",0.925
same,normalized growth,"locus YAL021C, strain ccr4, hits give low values",0.592 (active)
same,normalized growth,"locus YAL026C, strain drs2, hits give low values",0.47 (active)
same,normalized growth,"locus YAL030W, strain snc1, hits give low values",0.992
same,normalized growth,"locus YBL061C, strain skt5, hits give low values",0.934
same,normalized growth,"locus YBR009C, strain hhf1, hits give low values",0.953
same,normalized growth,"locus YBR021W, strain FUR4, hits give low values",0.447 (active)
same,normalized growth,"locus YBR023C, strain chs3, hits give low values",0.799 (active)
same,normalized growth,"locus YBR171W, strain sec66, hits give low values",1
same,normalized growth,"locus YBR229C, strain ROT2, hits give low values",0.946
same,normalized growth,"locus YBR231C, strain swc5, hits give low values",0.944
same,normalized growth,"locus YBR279W, strain paf1, hits give low values",0.893 (active)
same,normalized growth,"locus YCL011C, strain gbp2, hits give low values",0.97
same,normalized growth,"locus YCL016C, strain dcc1, hits give low values",0.964
same,normalized growth,"locus YCL029C, strain bik1, hits give low values",0.975
same,normalized growth,"locus YCL061C, strain MRC1, hits give low values",1.02
same,normalized growth,"locus YCL069W, strain vba3, hits give low values",1.01
same,normalized growth,"locus YCR088W, strain abp1, hits give low values",1.02
same,normalized growth,"locus YDL005C, strain med2, hits give low values",1.03
same,normalized growth,"locus YDL035C, strain GPR1, hits give low values",0.908
same,normalized growth,"locus YDL040C, strain nat1, hits give low values",0.991
same,normalized growth,"locus YDL074C, strain BRE1, hits give low values",0.831
same,normalized growth,"locus YDL101C, strain DUN1, hits give low values",0.971
same,normalized growth,"locus YDL134C, strain PPH21, hits give low values",0.968
same,normalized growth,"locus YDL185W, strain tfp1, hits give low values",0.959
same,normalized growth,"locus YDL192W, strain arf1, hits give low values",0.985
same,normalized growth,"locus YDR001C, strain nth1, hits give low values",1.01
same,normalized growth,"locus YDR069C, strain doa4, hits give low values",0.57 (active)
same,normalized growth,"locus YDR101C, strain arx1, hits give low values",0.994
same,normalized growth,"locus YDR137W, strain rgp1, hits give low values",0.981
same,normalized growth,"locus YDR150W, strain NUM1, hits give low values",0.97
same,normalized growth,"locus YDR159W, strain sac3, hits give low values",1.09
same,normalized growth,"locus YDR162C, strain NBP2, hits give low values",0.936
same,normalized growth,"locus YDR195W, strain ref2",1.28 [resistant] (active)
same,normalized growth,"locus YDR297W, strain sur2, hits give low values",1.01
same,normalized growth,"locus YDR318W, strain mcm21, hits give low values",0.952
same,normalized growth,"locus YDR334W, strain swr1, hits give low values",1.01
same,normalized growth,"locus YDR335W, strain msn5, hits give low values",1
same,normalized growth,"locus YDR388W, hits give low values",0.328 (active)
same,normalized growth,"locus YDR392W, strain spt3, hits give low values",0.93
same,normalized growth,"locus YDR502C, strain sam2, hits give low values",0.964
same,normalized growth,"locus YEL003W, strain gim4, hits give low values",0.988
same,normalized growth,"locus YEL037C, strain rad23, hits give low values",0.98
same,normalized growth,"locus YEL061C, strain CIN8 (second series), hits give low values",1
same,normalized growth,"locus YEL061C, strain CIN8, hits give low values",0.987
same,normalized growth,"locus YER015W, strain faa2, hits give low values",0.9 (active)
same,normalized growth,"locus YER016W, strain bim1, hits give low values",1
same,normalized growth,"locus YER110C, hits give low values",0.978
same,normalized growth,"locus YER111C, strain swi4, hits give low values",1.01
same,normalized growth,"locus YER155C, strain BEM2 (second series), hits give low values",0.978
same,normalized growth,"locus YER155C, strain BEM2, hits give low values",0.999
same,normalized growth,"locus YER167W, strain BCK2, hits give low values",0.964
same,normalized growth,"locus YFR010W, strain ubp6, hits give low values",0.559 (active)
same,normalized growth,"locus YGL078C, strain dbp3, hits give low values",0.977
same,normalized growth,"locus YGL086W, strain mad1, hits give low values",0.96
same,normalized growth,"locus YGL167C, strain pmr1, hits give low values",1.01
same,normalized growth,"locus YGL173C, strain kem1, hits give low values",0.971
same,normalized growth,"locus YGL227W, strain vid30, hits give low values",1
same,normalized growth,"locus YGL240W, strain doc1, hits give low values",1.05
same,normalized growth,"locus YGL248W, strain PDE1, hits give low values",0.979
same,normalized growth,"locus YGL253W, strain hxk2, hits give low values",0.868 (active)
same,normalized growth,"locus YGR078C, strain PAC10, hits give low values",0.909
same,normalized growth,"locus YGR135W, strain pre9, hits give low values",0.832 (active)
same,normalized growth,"locus YGR229C, strain SMI1, hits give low values",0.623 (active)
same,normalized growth,"locus YGR252W, strain gcn5, hits give low values",0.679 (active)
same,normalized growth,"locus YHR013C, strain ard1, hits give low values",0.655 (active)
same,normalized growth,"locus YHR027C, strain rpn1, hits give low values",0.944
same,normalized growth,"locus YHR030C, strain SLT2, hits give low values",0.974 and 0.983
same,normalized growth,"locus YHR079C, strain IRE1 (second series), hits give low values",0.99
same,normalized growth,"locus YHR079C, strain IRE1, hits give low values",0.982
same,normalized growth,"locus YHR094C, strain hxt1, hits give low values",0.991
same,normalized growth,"locus YHR129C, strain ARP1, hits give low values",0.974
same,normalized growth,"locus YHR142W, strain chs7, hits give low values",0.802 (active)
same,normalized growth,"locus YHR200W, strain rpn10, hits give low values",0.99
same,normalized growth,"locus YIL066C, strain RNR3, hits give low values",0.948
same,normalized growth,"locus YIL073C, strain SPO22, hits give low values",1.14
same,normalized growth,"locus YIL125W, strain kgd1, hits give low values",0.989
same,normalized growth,"locus YIR030C, strain dcg1, hits give low values",0.978
same,normalized growth,"locus YJL092W, strain hpr5, hits give low values",0.986
same,normalized growth,"locus YJL095W, strain BCK1 (second series), hits give low values",0.901 (active)
same,normalized growth,"locus YJL095W, strain BCK1, hits give low values",0.824 and 0.989
same,normalized growth,"locus YJL115W, strain asf1, hits give low values",1
same,normalized growth,"locus YJL129C, strain trk1, hits give low values",1
same,normalized growth,"locus YJL134W, strain LCB3, hits give low values",0.988
same,normalized growth,"locus YJL154C, strain vps35, hits give low values",0.998
same,normalized growth,"locus YJL164C, strain tpk1, hits give low values",0.922
same,normalized growth,"locus YJL166W, strain qcr8, hits give low values",0.914
same,normalized growth,"locus YJL168C, strain set2, hits give low values",0.991
same,normalized growth,"locus YJL187C, strain SWE1 (second series), hits give low values",0.931
same,normalized growth,"locus YJL187C, strain SWE1, hits give low values",0.978
same,normalized growth,"locus YJR043C, strain POL32, hits give low values",1
same,normalized growth,"locus YJR066W, strain TOR1, hits give low values",0.903
